Screens deposited in PubChem BioAssay by National Center for Advancing Translational Sciences (NCATS).
In the library only some 9.3% were active in any assay of this set; here they are far more common.
ELG1 genotox – induces genotoxicity in HEK293T cells with luciferase-tagged ELG1 | AID 504466 | 330,000 tested, 1.3% active | Potency, µM (doses to about 46 µM), most hits filed as activators | HEK293T ELG1-luciferase reporter, luminescence, 16 h; further: nearly all actives have a fitted effect of over 60% in size
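Genotoxicity was scored as increased ELG1-luciferase reporter signal, measured by ONE-Glo luminescence (30 min, room temperature). Compound or vehicle exposure of the HEK293T reporter cells lasted 16 hr at 37°C.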
Rab9 promoter act – activates the Rab9 promoter. Huh7 Rab9 promoter-luciferase reporter, luminescence, 24 h. Potency, µM (highest dose often 9.22 µM), usual class: activators. 320,000 tested, 2.8% active. AID 485297; further: nearly all actives have a fitted effect of over 60% in size
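Huh7 cells stably carrying Rab9 promoter–luciferase reporter, plated 1500 cells/well, compound added after 2 h and incubated 24 h at 37 °C; luciferase luminescence then read after 10 min with detection reagent.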
ELG1 repair inh – inhibitors of ELG1-dependent DNA repair in HEK293T cells. 330,000 tested, 2.3% active. Potency, µM (highest dose often 46.1 µM), usual class: inhibitors. HEK293T ELG1-luciferase reporter, luminescence, 16 h; DNA damage induced by 5-fluorouridine; further: nearly all actives have a fitted effect of over 55% in size
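Overnight (16 hr) co-exposure of 2,000 cells/well to 5-fluorouridine and compound at 37 °C preceded detection. Luciferase was quantified via ONE-Glo luminescence; loss of signal denotes inhibition.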
NPC1 prom act – activates the NPC1 promoter. Potency, µM (highest dose often 9.22 µM), usual class: activators. 320,000 tested, 2.4% active. AID 485313. Huh7 NPC1 promoter luciferase reporter, 24 h; further: nearly all actives have a fitted effect of over 60% in size
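NPC1 promoter–luciferase Huh7 cells; 24 h compound; luminescence.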
SMN2 splice up – increases expression of the SMN2 splice variant. 210,000 tested, 2.8% active. Potency, µM (highest dose often 46.1 µM), hits mostly activators. HEK293 SMN2-luciferase splicing reporter, luminescence, 30-36 h. AID 1458; further: nearly all actives have a fitted effect of over 55% in size
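HEK293 cells carry an SMN2 […]–luciferase reporter in which exon 7 inclusion puts luciferase in frame. Cells were plated 10-12 h before compound addition, then incubated 30-36 h at 37C. ONE-Glo luminescence was read; sodium butyrate at 4.5 mM final served as control.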
FLuc modulator – counter-screen for miR-21 project: firefly luciferase inhibitors or activators; P08659; purified FLuc, Km substrates, luminescence inhibition; Potency, µM (top dose mostly 57.5 µM), hits mostly inhibitors; 360,000 tested, 6.9% active; further: nearly all actives have a fitted effect of over 55% in size
Target sequence (P08659 whole entry, looked up): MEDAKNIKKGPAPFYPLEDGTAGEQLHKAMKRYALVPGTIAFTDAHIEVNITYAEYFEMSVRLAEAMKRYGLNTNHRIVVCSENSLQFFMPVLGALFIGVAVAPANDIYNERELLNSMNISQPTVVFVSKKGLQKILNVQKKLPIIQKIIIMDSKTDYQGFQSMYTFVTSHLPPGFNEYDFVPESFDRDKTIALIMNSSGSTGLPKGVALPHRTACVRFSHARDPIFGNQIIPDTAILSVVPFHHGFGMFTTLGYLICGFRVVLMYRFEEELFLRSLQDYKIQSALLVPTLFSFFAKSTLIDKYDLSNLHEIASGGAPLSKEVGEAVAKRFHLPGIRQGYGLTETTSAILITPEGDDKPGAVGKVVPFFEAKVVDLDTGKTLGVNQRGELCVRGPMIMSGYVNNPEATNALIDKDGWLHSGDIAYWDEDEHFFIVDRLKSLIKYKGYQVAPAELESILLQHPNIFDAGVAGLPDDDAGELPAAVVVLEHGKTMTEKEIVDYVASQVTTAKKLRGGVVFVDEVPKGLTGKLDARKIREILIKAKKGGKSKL
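Purified P. pyralis luciferase (10nM final) with 10uM D-luciferin and 10uM ATP (Km levels) in 50mM Tris acetate pH 7.5, 10mM Mg acetate, 0.01% Tween-20, 0.05% BSA; qHTS 6-point titration, ~60 µM downward; luminescence read.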
A number is an active result; [ ] = another dose, or the depositor's remark. The call rests on the fitted dose curve; in most records, active means well fitted curve in the direction sought with a large enough effect; inconclusive means small, poorly fitted or top-dose-only effect, or another doubt; inactive means no such curve, though single readings can be large; an effect the other way counts as inactive or inconclusive.

Screening COc1ccc(-c2cc(C(=O)N/N=C(\C)c3cccnc3)c3ccccc3n2)cc1 returned ELG1 genotox inconclusive, Rab9 promoter act inconclusive, ELG1 repair inh inconclusive, NPC1 prom act inconclusive and FLuc modulator 0.67µM.
O=C(/C=C/c1ccco1)Nc1cc(Cl)ccc1C(=O)O was read as ELG1 genotox inactive, Rab9 promoter act inactive, ELG1 repair inh inactive, NPC1 prom act inactive, SMN2 splice up inactive and FLuc modulator 19µM.
O=C(N/N=C\c1ccco1)Nc1cccc(Cl)c1 was read as ELG1 genotox inconclusive, Rab9 promoter act 2.5µM, ELG1 repair inh inconclusive, NPC1 prom act 3.2µM, SMN2 splice up 10µM and FLuc modulator 19µM.
CCCCNC(=S)N(C)/N=C/c1ccc(OCC(=O)Nc2ccc(OC)cc2)c(OC)c1 was read as ELG1 genotox inactive, Rab9 promoter act inactive, ELG1 repair inh 10µM, NPC1 prom act inactive, SMN2 splice up inactive and FLuc modulator inactive.
CC(=O)O/N=C(\N)c1ccc(-c2csnn2)cc1 was read as ELG1 genotox inconclusive, Rab9 promoter act inactive, ELG1 repair inh inconclusive, NPC1 prom act inactive and FLuc modulator inconclusive.
Screening COc1ccc(C(=O)Oc2ccc3c(c2)OCO3)cc1OC returned ELG1 genotox inactive, Rab9 promoter act inactive, ELG1 repair inh inconclusive, NPC1 prom act inactive, SMN2 splice up inactive and FLuc modulator 24µM.
`COc1cc(/C=C2/C(=O)NN(c3cccc(F)c3)C2=O)ccc1OC(=O)c1ccco1` gave ELG1 genotox inactive, Rab9 promoter act inactive, ELG1 repair inh inconclusive, NPC1 prom act inactive, SMN2 splice up inactive and FLuc modulator 23.9µM.
Screening CCc1ccccc1N(C)C(=O)c1cc2c(s1)-c1c(C)cccc1OC2 returned SMN2 splice up inactive and FLuc modulator inactive.
`CN1CCN(NC(=O)c2cccc(F)c2)CC1` gave ELG1 genotox inactive, Rab9 promoter act inactive, ELG1 repair inh inactive, NPC1 prom act inactive, SMN2 splice up inactive and FLuc modulator inactive.
Screening COc1ccc(-c2nnc(SCC(=O)c3cccs3)o2)cc1 returned ELG1 genotox 10µM, Rab9 promoter act 2.2µM, ELG1 repair inh inconclusive, NPC1 prom act 3.5µM, SMN2 splice up inactive and FLuc modulator 2.4µM.
`CC(=O)Nc1cccc(Oc2ncnc3scc(-c4ccc(C)cc4)c23)c1` gave ELG1 genotox inactive, Rab9 promoter act inactive, ELG1 repair inh inconclusive, NPC1 prom act inactive, SMN2 splice up inactive and FLuc modulator inactive.
`COc1cc(OC)cc(C(=O)Nc2ccccc2N2CCOCC2)c1` gave ELG1 genotox inactive, Rab9 promoter act inactive, ELG1 repair inh inactive, NPC1 prom act inactive, SMN2 splice up inactive and FLuc modulator inactive.
`COc1ccccc1Nc1nc(-c2ccccc2)c(CC(=O)O)s1` gave SMN2 splice up inactive and FLuc modulator 16.9µM.
For Cc1cc(C)c2c(N)c(C(=O)c3cccc(Cl)c3)sc2n1 the results were ELG1 genotox inactive, Rab9 promoter act inactive, ELG1 repair inh 25.9µM, NPC1 prom act inactive, SMN2 splice up inactive and FLuc modulator inactive.
CN(C)/C(=N\S(=O)(=O)c1ccc(F)cc1)c1ccccc1 was read as ELG1 genotox inactive, Rab9 promoter act inactive, ELG1 repair inh inactive, NPC1 prom act inactive and FLuc modulator inactive.
For COc1ccc(NCC(=O)Nc2ccc(C#N)cc2)cc1Cl the results were ELG1 genotox inactive, Rab9 promoter act inactive, ELG1 repair inh 25.9µM, NPC1 prom act inactive, SMN2 splice up inactive and FLuc modulator inactive.
Cc1nc2scc(C)n2c(=O)c1S(=O)(=O)N1CCN(c2ccccc2F)CC1 was read as ELG1 genotox inactive, Rab9 promoter act inactive, ELG1 repair inh inactive, NPC1 prom act inactive and FLuc modulator inactive.
For CN(C)c1ccc(/C=C/C(=O)c2cc(Cl)ccc2O)cc1 the results were ELG1 genotox inactive, Rab9 promoter act inactive, ELG1 repair inh inconclusive, NPC1 prom act inconclusive and FLuc modulator 9.5µM.
Screening Cc1ccnc(N2C(=O)c3ccccc3C2O)c1 (stereo not given) returned ELG1 genotox 1.84µM, Rab9 promoter act inconclusive, ELG1 repair inh inconclusive, NPC1 prom act 1µM, SMN2 splice up 11.2µM and FLuc modulator 6.01µM.
`COc1ccc(NC(=S)Nc2ccccn2)cc1` gave ELG1 genotox inconclusive, Rab9 promoter act 2.51µM, ELG1 repair inh inconclusive, NPC1 prom act 3.16µM and FLuc modulator 13.5µM.
`CN(Cc1ccc(F)cc1)C(=O)c1ccc(NS(=O)(=O)c2ccc3[nH]c(=O)[nH]c3c2)cc1` gave ELG1 genotox inactive, Rab9 promoter act inactive, ELG1 repair inh inconclusive, NPC1 prom act inactive and FLuc modulator inactive.
For Cc1cccc(NC(=O)Nc2ccc([N+](=O)[O-])cc2)n1 the results were ELG1 genotox inactive, Rab9 promoter act 2.2µM, ELG1 repair inh inconclusive, NPC1 prom act inconclusive, SMN2 splice up inactive and FLuc modulator inactive.
For Cc1c(Cl)cccc1NC(=O)c1cc(-c2ccccc2O)n[nH]1 the results were ELG1 genotox inconclusive, Rab9 promoter act inconclusive, ELG1 repair inh inconclusive, NPC1 prom act inconclusive, SMN2 splice up inactive and FLuc modulator 21µM.
O=S(=O)(NCC1CCCO1)c1ccc(S(=O)(=O)N2CCc3ccccc3C2)cc1 (stereo not given) was read as ELG1 genotox inactive, Rab9 promoter act inactive, ELG1 repair inh inactive, NPC1 prom act inactive, SMN2 splice up inactive and FLuc modulator inactive.
Cc1ccc(NC(=O)CCCn2nc(C)c3c(C)n(-c4ccccc4)nc3c2=O)cc1C was read as ELG1 genotox inactive[9.26 µM], Rab9 promoter act inactive, ELG1 repair inh inactive, NPC1 prom act inactive and FLuc modulator inactive.
Screening CCOC(=O)c1cc2c(s1)-c1c(C)cccc1OC2 returned ELG1 genotox inconclusive, Rab9 promoter act inconclusive, ELG1 repair inh inconclusive, NPC1 prom act inconclusive, SMN2 splice up inactive and FLuc modulator 13µM.
Screening COc1ccc(C(C(=O)NC2CCCCC2)N(C(=O)c2ccco2)c2ccccc2OC)cc1 (stereo not given) returned ELG1 genotox inactive, Rab9 promoter act inactive, ELG1 repair inh inconclusive, NPC1 prom act inactive and FLuc modulator inactive.
`COc1ccccc1C(=O)Nc1ccc2c3c(cccc13)CC2` gave ELG1 genotox inactive, Rab9 promoter act inconclusive, ELG1 repair inh inconclusive, NPC1 prom act inconclusive and FLuc modulator 5.36µM.
Screening Cn1c(SCc2ccc3c(c2)OCO3)nnc1-c1ccccc1 returned ELG1 genotox inactive, Rab9 promoter act inactive, ELG1 repair inh inconclusive, NPC1 prom act inactive, SMN2 splice up inconclusive and FLuc modulator inactive.
